Measured values reported in PubChem BioAssay AID652257 (The Scripps Research Institute Molecular Screening Center, 2013).
Screen size: about 370,000 compounds; about 4,800 (1.3%) were called active.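 Rule for the calls: active = inhibition above about 21% made by adding two undisclosed values (limit read from the data); inactive = the rest.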 The full list was thinned out, with actives kept by preference.

These compounds were tested against Protein arginine N-methyltransferase 1 (Homo sapiens) (UniProt Q99873) (assay: PRMT1 methyltransferase inhibitors, primary screen, biochemical, fluorescence polarization (AID 652257)). Conditions: recombinant PRMT1, activity-based probe fluorescence polarization; at 2.79 µM; stronger effect = higher value.
Sequence of Protein arginine N-methyltransferase 1 (Homo sapiens) (Q99873 whole entry, looked up): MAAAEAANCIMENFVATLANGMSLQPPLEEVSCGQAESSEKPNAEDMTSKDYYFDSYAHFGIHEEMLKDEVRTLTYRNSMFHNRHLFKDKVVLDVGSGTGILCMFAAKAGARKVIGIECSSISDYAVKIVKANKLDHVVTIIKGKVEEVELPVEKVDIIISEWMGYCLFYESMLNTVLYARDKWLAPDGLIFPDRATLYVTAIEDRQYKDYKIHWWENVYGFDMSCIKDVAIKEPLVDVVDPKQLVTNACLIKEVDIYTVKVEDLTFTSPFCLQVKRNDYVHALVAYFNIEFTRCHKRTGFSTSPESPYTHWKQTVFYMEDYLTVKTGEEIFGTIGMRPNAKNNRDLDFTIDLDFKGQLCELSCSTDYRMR

inhibition, inactive:
COc1cccc(N2C(=O)CC(N3CCc4ccccc4C3)C2=O)c1 (centres undefined) 4.88%
Cc1ccccc1CN1CCCCC(NC(=O)Nc2ccccc2F)C1=O (centres undefined) -0.07%
CCOC(=O)[C@]12CCCCC/C=C\1N(Cc1ccc(OC)cc1)C(=O)[C@H]2CC(=O)NCCCN1CCCC1=O 0.39%
C=CCN1[C@H](CC(C)C)COc2cccc(N3CCCC3)c2S1(=O)=O 11.6%
COc1ccc(/C=C2/S/C(=N/N=C3\CC4CCC3(C)C4(C)C)NC2=O)cc1 (centres undefined) -3.61%
Nc1[nH]c(/C=C2/CCCCC2n2[nH]c(=O)n(-c3ccccc3)c2=O)c(Cc2ccccc2)[n+]1Cc1ccccc1 (centres undefined) -2.27%
COc1ccc2c(C(C)c3ccc(N)cc3)cn(C)c2c1 (centres undefined) -4.35%
CC1CCN(c2ccc(C(=O)O)cc2NS(=O)(=O)c2ccc(Br)s2)CC1 -1.42%
CC1Sc2ccc(C(=O)NCc3ccccc3Cl)cc2NC1=O (centres undefined) 1.76%
CC(C)NC(=O)C(c1ccc(F)cc1)N(C(=O)CCC(=O)Nc1ccccn1)c1ccccc1F (centres undefined) -0.59%
C=CC1=CCN(S(=O)(=O)C(C)(C)C)[C@@H]1CCO -1.03%
O=C(NCCc1ccc(Cl)cc1Cl)c1cc([N+](=O)[O-])c[nH]c1=O -1.63%
c1ccc(C2CNCc3c2ccc2ccccc32)cc1 (centres undefined) 2.21%
CC(NC(=O)Nc1ccccc1)C(c1cccs1)N1CCN(c2ccccc2)CC1 (centres undefined) 0.36%
O=C(CN1CCCc2ccccc21)NCc1ccc(F)cc1 -5.39%
C[C@H]1[C@H](NC(=O)c2cccc(N(C)C)c2)CC[C@@]23CCCN2C(=O)CCC[C@@H]13 -0.17%
COC(=O)c1ccc(/C=N/N2C(C)CCCC2C)cc1 (centres undefined) -0.34%
CC1(C)NC(=O)N(CC(=O)Nc2ccc(-c3ccccc3)cc2)C1=O -1.42%
O=C(CNC(=O)c1ccccc1)OC(C(=O)Nc1cc([N+](=O)[O-])ccc1F)c1ccccc1 (centres undefined) -5.95%
Fc1ccc2nc(COCc3nc4ccc(F)cc4[nH]3)[nH]c2c1 -1.38%
CC(C)(C)c1ccc(C(CC(=O)O)NS(=O)(=O)Cc2ccccc2)cc1 (centres undefined) -1.05%
CCN(CC(=O)Nc1ccc(OC)cc1)C(=O)c1ccc(Cl)c(S(=O)(=O)N2CCCC2)c1 -2.9%
COc1ccc(-n2c(SCC(=O)Nc3ccc4cn[nH]c4c3)nnc2-c2cccnc2)cc1 -1.98%
CCn1c(CSCc2c(Cl)cccc2Cl)n[nH]c1=S -0.4%
O=C(CSc1nc2ccccc2s1)N=Nc1c(O)[nH]c2ccccc12 2.56%
O=C(CSc1nc2ccccc2n1Cc1ccccc1)NNC(=S)Nc1ccccc1 1.31%
O=C(NCC1COc2ccccc2O1)c1ccc(NC(=O)c2cc(F)ccc2F)cc1 (centres undefined) 4.4%
O=C(OCc1cn([C@@H]2C[C@H](c3ccc(Cl)cc3)N(Cc3cccs3)C[C@H]2O)nn1)c1ccccc1 6.65%
O=C(O)CCC(=O)N(Cc1ccccc1)Cc1ccccc1 -4.57%
CC1CCN(C(=S)NC(=O)c2ccccc2Br)CC1 -1.71%
Cc1ccc(S(=O)(=O)CCC(=O)OCC(=O)N(C)C2CCS(=O)(=O)C2)cc1 (centres undefined) 1.31%
CCOC(=O)c1cccc(NC(=O)CN(C)S(=O)(=O)c2ccc(-c3cocn3)s2)c1 -6.43%
Cc1ccc(C)c(NC(=O)CCS(=O)(=O)c2ccccc2)c1 10%
CCOc1ccc(-c2n[nH]c(=S)n2/N=C/c2cc3c(cc2[N+](=O)[O-])OCO3)cc1 -0.65%
Cc1ccc(C(=O)C2CCN(CC(=O)NCCC(C)C)CC2)cc1 4.05%
COc1cc(NC(=O)C2CCCN(S(=O)(=O)c3ccc(C(C)(C)C)cc3)C2)cc(OC)c1 (centres undefined) -5.91%
COC(=O)[C@]1(C#N)CC(=O)N(CC2CCCCC2)[C@@H]1c1ccccc1 -3.09%
CC1(C)CC(CNCCC(c2ccc(F)cc2)c2ccco2)CCO1 (centres undefined) -2.86%
COc1cc(NC(=S)NNC(=O)CC(C)C)c(OC)cc1Cl 5.88%
COc1ccc(NC(=O)C2C3CCC(O3)C2C(=O)O)cc1OC (centres undefined) 1.91%
N#Cc1ccc(OC[C@@H](O)CN2CCC(C(O)(c3ccccc3)c3ccccc3)CC2)c(F)c1 -0.03%
Cc1ccccc1N1CC(C(=O)Nc2nnc(SCCC3OCCO3)s2)CC1=O (centres undefined) 5.12%
Cc1ccc(OCC(=O)Nc2ccc(C(=O)O)cc2NC(=O)COc2ccc(C)c(C)c2)cc1C -0.54%
COc1cc(C(=O)Nc2cc(C(F)(F)F)ccc2N2CCOCC2)ccc1O -2.71%
Cc1ccc(NC(=O)C(CC(=O)O)C2CCCO2)c(C)c1 (centres undefined) 2.66%
Cc1cc(C)n(-c2nc(O)cc(=O)[nH]2)n1 -0.2%
Cc1cccc(C(=O)Nc2c(-c3ccc(F)cc3)nc3ncccn23)c1 1.66%
CNC(=O)NC(=O)CSc1nnc(-c2ccc(F)cc2)n1CC1CCCO1 (centres undefined) 2.71%
CCN(C(=O)Nc1cccc2ccccc12)c1ccccc1 9.59%
CC1CCN(C(=O)CSc2nnc(-c3ccco3)n2N)CC1 -3.61%
Cc1ccc(NC(=S)NNC(=O)CSc2nnc(SCc3ccccc3Cl)s2)cc1 -4.6%
Cc1ccc(C(=O)OCC(=O)NC2CCCCCCC2)cc1C -2.13%
COCC(=O)N[C@@H]1C[C@@H]2O[C@@H](CO)CC[C@@H]2O[C@@H]1CCc1ccc(-c2ccccc2)cc1 0.28%
CCN(C(=O)CSc1cccc[n+]1[O-])c1ccccc1 -2.83%
O=C(NCC(=O)N1CCN(c2ncc(C(F)(F)F)cc2Cl)CC1)c1ccc(Br)o1 -1.7%
C=CCN1C(C(=O)OC)CN(Cc2cn(Cc3ccccc3)nn2)CCS1(=O)=O (centres undefined) -1.05%
CC1CC1C(=O)OCC(=O)Nc1cccc(F)c1 (centres undefined) 2.32%
CCCC1CCC2(CCCN2CCOC(=O)NCc2ccccc2)CC1 (centres undefined) 5.29%
COc1cccc(CNC(=O)C2CCCN(c3nc4ccccc4o3)C2)c1OC (centres undefined) -1.5%
CCOc1ccc(-c2nc(C)sc2CC(=O)O)cc1 4.47%
O=S(=O)(c1ccc(SCc2ccccc2)nc1)N1CCCCCC1 -2.5%
O=C(CSc1ncn[nH]1)Nc1ccnc2ccccc12 0.32%
CC(=O)C1(C(=O)Nc2nccs2)CC(c2ccccc2C(F)(F)F)=NO1 (centres undefined) 5.04%
Cc1cccc(C(=O)NC(=S)N2CCN(c3ccc([N+](=O)[O-])cc3)CC2)c1 -2.54%
CN(C)C(CNC(=O)c1cccc(S(=O)(=O)N2CCc3ccccc3C2)c1)c1ccccc1 (centres undefined) 2.65%
O=C(c1cccc(C(F)(F)F)c1)N1CC[C@H]2[C@H](CCCN2Cc2cc(F)cc(F)c2)C1 -3.31%
Cc1ccccc1NC(=O)C1CCN(c2ncccn2)CC1 8.54%
c1ccc(CSc2ncnc3c2sc2nc(N4CCOCC4)c4c(c23)CCCC4)cc1 -1.26%
CC(C)(C)c1cc(CN2CCN(CCC#N)CC2)cc(C(C)(C)C)c1O 9%
COc1ccc(C(=O)N2CCN(c3ccc(C(C)=O)cc3F)CC2)cc1S(=O)(=O)NC1CC1 2.01%
CCC(=O)Nc1ccc2c(c1)C(=O)N(C)[C@@H]1CC[C@@H](CC(=O)NCCc3ccccc3)O[C@H]1CO2 1.16%
Nn1c(SCC(=O)Nc2ccc(S(N)(=O)=O)cc2)nnc1-c1n[nH]c2c1CCC2 0.39%
Cc1nnc(SCCCCSc2nnc(C)c(=O)[nH]2)[nH]c1=O 2.02%
O=C(CCC(=O)N1CCN(S(=O)(=O)c2ccccc2)CC1)NC1CCCc2ccccc21 (centres undefined) 2.87%
CN(C)S(=O)(=O)c1ccc(NC(=O)COC(=O)c2n[nH]c3ccccc23)cc1 -3.56%

inhibition, active:
NS(=O)(=O)c1ccc(NC(=O)COC(=O)c2c3c(nc4ccccc24)/C(=C\c2ccc4c(c2)OCO4)CCC3)cc1 139%
Cc1cc2nc3c(=O)n(Cc4ccccc4)c(=O)[nH]c3nc2cc1N 142%
c1ccc2c(C[n+]3csc4ccccc43)cccc2c1 31.2%
COc1ccc(N2C(=O)CC(Sc3n[nH]c(-c4ccc(C)cc4)n3)C2=O)cc1 (centres undefined) 66%
O=C(CCN1CCc2ccccc2C(O)(c2ccccc2)C1)c1ccc2c(c1)OCCO2 (centres undefined) 51.5%
C=CCn1c(=S)[nH]c2scc(-c3ccco3)c2c1=O 38.1%
COc1ccc(NC2=CC(=S)NC(C)(C)C2)cc1 33.8%
CN(C(=O)COC(=O)c1cc(-c2ccco2)nc2ccccc12)C1CCS(=O)(=O)C1 (centres undefined) 21.6%
Cc1cccc(C)c1NC(=O)C(Cl)C(=O)c1ccccc1 (centres undefined) 32%
N#Cc1c(N2CCCCC2)nc(N)c2c(N)nc(SCC(=O)O)cc12 29.1%
CCN(CC)c1ccc2oc(=O)c(C)nc2c1 46.6%
CCOc1cc(C2/C(=C(/O)c3ccc(S(=O)(=O)N4CCCCC4)cc3)C(=O)C(=O)N2CCOC)ccc1O (centres undefined) 28.9%
Cc1ccc2nc(N3C(=O)C(O)=C(C(=O)c4ccco4)C3c3cccc(O)c3)sc2c1 (centres undefined) 24%
CN(C)c1ccc(N/C=C/C(=O)C(F)(F)F)cc1 36.9%
O=C(CN1CCN(c2ccc(O)cc2)CC1)Nc1ccc(-c2ccccc2)cc1 21.2%
O=[N+]([O-])/C=C/c1ccc2c(ccn2Cc2ccccc2)c1 24.4%
CCc1ccccc1NC(=S)Nc1cc(OC)c(NC(=O)C(C)C)cc1OC 22.1%
CC1=C(C)CC2C(=O)N(c3cccc4ccccc34)C(=O)C2C1 (centres undefined) 42%
CSc1nc(C)cc(SC(C(C)=O)C(=O)Nc2ccccc2)n1 (centres undefined) 73.7%
